Holding throughout (test): qHTS profiling for inhibitors of Plasmodium falciparum proliferation (AID 504749); also: nearly all actives have a fitted effect of over 60% in size
Settings in all cases: P. falciparum in erythrocytes, SYBR Green DNA, 72 h; series mostly up to 28.7 µM

One experiment deals with DIV14. The method, boiled down: (§1)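 Readout was DNA-dye fluorescence from lysed cultures, ex 485/em 535 nm. Parasitized red cells had grown 72 h with compound; data scaled between 0.29 uM artemisinin and DMSO wells and corrected using vehicle-only plates.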
The next experiment deals with DIV17. The method, boiled down: as §1
The next experiment has as its system Dd2. The method, boiled down:
as §1

Another experiment concerns FAB9. An outline of the steps:
as §1

In another experiment the test system is GB4. The method, boiled down: as §1
A further experiment deals with HB3. An outline of the steps: as §1
Another experiment concerns ICS. An outline of the steps:
as §1

The subject of another experiment is JCK. The method, boiled down: as §1
A further experiment has as its system N140. The method, boiled down:
as §1

Another experiment has as its system CP325. An outline of the steps: as §1
In a further experiment the test system is CP329. The method, boiled down: as §1
For another experiment, the system named is DIV30. An outline of the steps:
as §1

The subject of a further experiment is PC15. The method, boiled down:
as §1

The subject of another experiment is PC26. An outline of the steps:
as §1

The next experiment concerns CP335. The method, boiled down: as §1
Another experiment concerns DFO2036. The method, boiled down:
as §1

Another experiment deals with P94_40. The method, boiled down: as §1
A further experiment has as its system ECU. An outline of the steps:
as §1

Another experiment has as its system PAD. An outline of the steps: as §1
For a further experiment, the system named is P93_24. An outline of the steps: as §1

Records with an inconclusive call do not appear. Activity calls are given as the source filed them. Calls follow the shape of the dose curve; as a rule, active = well fitted inhibition curve with a large enough effect; inconclusive = small, poorly fitted or top-dose-only effect; inactive = flat fitted curve, though single readings scatter.
Potency is read from the fitted curve at half-maximal effect.

Consider `O=c1[nH]c2ccccc2n1CCCN1CCN(C(c2ccccc2)c2ccccc2)CC1`, for which the Potency is 13.5 µM (active) in the experiment with DIV14; 13.5 µM (active) with DIV17; 11.2 µM (active) in the experiment on Dd2; 13.5 µM (active) with GB4; 7.94 µM (active) in the experiment on ICS; 11.2 µM (active) with N140. The Potency entry in the experiment with FAB9, in the experiment with HB3 and in the experiment with JCK was “inactive” each time.

For `CCCC(=O)OC[C@@H](OC(=O)CCC)[C@@H](OC(=O)CCC)[C@H](Cn1c2nc(=O)[nH]c(=O)c-2nc2cc(C)c(C)cc21)OC(=O)CCC`, the Potency result with CP325, with CP329, in the experiment on DIV14, in the experiment with DIV30, in the experiment with JCK and with PC15 was “inactive” throughout. For the same molecule, the Potency result in the experiment on PC26 was “inactive”. In the experiment on Dd2, the Potency is 11.2 µM (active).

For `COc1cc(/C=C/C(=O)N2CCN(CC(=O)N3CCCC3)CC2)cc(OC)c1OC`, the Potency entry with CP325, in the experiment on CP329, in the experiment on CP335, with DFO2036, with Dd2 and in the experiment on FAB9 was “inactive” throughout. Besides, the Potency entry in the experiment with GB4, in the experiment on HB3, with JCK, in the experiment with P94_40 and in the experiment with PC15 was “inactive” each time. The Potency in the experiment on ICS is 11.2 µM (active).

Take `COc1ccc(-c2cc(=S)ss2)cc1`: the Potency result in the experiment with CP325, with CP329, with CP335, in the experiment with DFO2036, in the experiment with DIV14 and with DIV17 was “inactive” throughout. For the same molecule, the Potency result with Dd2, in the experiment with FAB9, in the experiment with GB4, in the experiment with HB3, in the experiment with JCK and in the experiment on N140 was “inactive” throughout. The Potency entry with PC15 and in the experiment with PC26 was “inactive” in each case. Besides, the Potency with ECU was 12.6 µM (active); in the experiment with ICS, 7.94 µM (active).

As to `O=C(O)c1cc(O)c(O)c(O)c1`, the Potency entry with CP325, in the experiment on CP329, with DFO2036, in the experiment with DIV30, in the experiment on ECU and with HB3 was “inactive” each time. For the same molecule, the Potency entry in the experiment with P94_40, in the experiment on PAD, with PC15 and in the experiment with PC26 was “inactive” throughout.

Turning to `Clc1ccccc1-c1nc(-c2ccncc2)no1`, the Potency result with CP325, in the experiment with CP329, in the experiment on CP335, with DFO2036, in the experiment with DIV30 and in the experiment on Dd2 was “inactive” in each case. Further, the Potency result in the experiment on FAB9, in the experiment with GB4, in the experiment with HB3, in the experiment on JCK, with P94_40 and with PC26 was “inactive” each time. Further, the Potency with DIV17 is 15.1 µM (active).

On to `COc1cc(/C=C/C(=O)CC(=O)/C=C/c2ccc(O)c(OC)c2)ccc1O`, for which the Potency in the experiment on DIV14 was 16.9 µM (active); in the experiment on DIV17, 13.5 µM (active); with DIV30 it was 13.5 µM (active); in the experiment with Dd2, 12.6 µM (active); with ECU, 1 µM (active); with GB4, 12 µM (active). Further, the Potency in the experiment with PC26 is 9.53 µM (active). Moreover, the Potency result with FAB9 and in the experiment on JCK was “inactive” each time.

Regarding `Cc1nc2ccccc2n1Cc1ccc(Cl)cc1`, the Potency result in the experiment with DIV14, in the experiment on DIV17, in the experiment on DIV30, in the experiment on Dd2, in the experiment with FAB9 and in the experiment with JCK was “inactive” each time. Further, the Potency entry in the experiment with P93_24, in the experiment with P94_40, with PAD, with PC15 and with PC26 was “inactive” each time.

With `CCCCC[C@H](O)/C=C/[C@@H]1[C@@H](C/C=C\CCCC(=O)O)[C@@H](O)C[C@H]1O`, the Potency entry in the experiment on CP325, in the experiment on CP329, with DFO2036, with DIV14, in the experiment with DIV17 and in the experiment with DIV30 was “inactive” in each case. Also, the Potency result in the experiment with Dd2, in the experiment with ECU, with FAB9, in the experiment on GB4, in the experiment with HB3 and in the experiment on ICS was “inactive” each time. Also, the Potency entry in the experiment on JCK, with N140, in the experiment on P93_24, in the experiment on P94_40, in the experiment with PAD and with PC15 was “inactive” throughout.

For the molecule `COc1ccc(/C=C/C(=O)Nc2ccccc2C(=O)O)cc1OC`, the Potency entry in the experiment on CP325, in the experiment on CP329, with CP335, in the experiment with DFO2036, with DIV14 and in the experiment on DIV17 was “inactive” throughout. Besides, the Potency result in the experiment with Dd2, with ECU, in the experiment on FAB9, in the experiment on HB3, in the experiment on ICS and in the experiment on JCK was “inactive” in each case. The Potency result with N140, with P93_24, in the experiment on P94_40, with PAD and in the experiment on PC26 was “inactive” each time.

Take `COc1cc(CNC(=O)CCCC/C=C/C(C)C)ccc1O`: the Potency entry with CP325, in the experiment on CP329, with CP335, with DFO2036, with DIV14 and in the experiment on DIV17 was “inactive” each time. For the same molecule, the Potency result in the experiment on Dd2, with ECU, in the experiment on FAB9, in the experiment with GB4, in the experiment on HB3 and with ICS was “inactive” throughout. Moreover, the Potency result with JCK, in the experiment with N140, in the experiment on P93_24, with P94_40, in the experiment with PAD and in the experiment with PC15 was “inactive” in each case. In the experiment with PC26, the Potency entry was “inactive”.

Regarding `CC(N)C(=O)OC(C)(C)Cc1ccc(Cl)cc1` (stereo not given), the Potency with DIV14 is 9.53 µM (active); in the experiment with DIV17, 8.49 µM (active); in the experiment with Dd2, 7.94 µM (active); with GB4, 5.36 µM (active). For the same molecule, the Potency entry with FAB9, in the experiment on HB3, in the experiment with JCK and in the experiment with PAD was “inactive” each time.

For `O=C(O)Cc1ccc(-c2ccccc2)cc1`, the Potency entry in the experiment with CP325, in the experiment with CP329, in the experiment on DFO2036, with DIV14, with DIV17 and in the experiment with DIV30 was “inactive” each time. Further, the Potency entry in the experiment with Dd2, in the experiment on ECU, in the experiment on FAB9, with GB4, with HB3 and with ICS was “inactive” in each case. Also, the Potency result in the experiment on JCK, in the experiment on N140, with P93_24, in the experiment with P94_40, in the experiment on PAD and in the experiment on PC15 was “inactive” in each case. In addition, the Potency result with PC26 is “inactive”.

Regarding `CCCCCCCCCCCC(=O)[O][Sn]([CH2]CCC)([CH2]CCC)[O]C(=O)CCCCCCCCCCC`, the Potency entry in the experiment with CP325, in the experiment on CP329, with CP335, with DFO2036, in the experiment with DIV14 and with DIV17 was “inactive” each time. For the same molecule, the Potency result in the experiment on DIV30, in the experiment on Dd2, in the experiment with ECU, in the experiment with FAB9, with GB4 and in the experiment with HB3 was “inactive” in each case. For the same molecule, the Potency entry with JCK, with N140, with P93_24, in the experiment on P94_40, in the experiment on PAD and with PC15 was “inactive” each time.

Take `O=C1CN(/N=C/c2ccc(-c3ccc([N+](=O)[O-])cc3)o2)C(=O)N1`: the Potency entry in the experiment on CP325, in the experiment with CP329, with CP335, with DFO2036, in the experiment with DIV30 and in the experiment with Dd2 was “inactive” each time. Further, the Potency entry with ECU, in the experiment on FAB9, in the experiment with HB3, in the experiment with ICS, in the experiment on JCK and in the experiment with N140 was “inactive” in each case. Besides, the Potency entry with P94_40, in the experiment with PAD and in the experiment on PC15 was “inactive” in each case.

`C=C(Nc1ccc(OCC)cc1)Nc1ccc(OCC)cc1`: the Potency result in the experiment with CP325, with CP329, with CP335, in the experiment with DFO2036, in the experiment with DIV14 and in the experiment on DIV17 was “inactive” throughout. For the same molecule, the Potency result in the experiment on DIV30, with Dd2, in the experiment on ECU, in the experiment on FAB9, with HB3 and in the experiment on ICS was “inactive” in each case. Further, the Potency entry with JCK, in the experiment with N140, with P93_24, in the experiment with P94_40, with PAD and in the experiment with PC15 was “inactive” each time. The Potency result with PC26 was “inactive”.

For the molecule `CC(=O)[C@]1(O)Cc2c(O)c3c(c(O)c2[C@@H](O[C@H]2C[C@H](N)[C@H](O)[C@H](C)O2)C1)C(=O)c1c(O)cccc1C3=O`, the Potency in the experiment with CP325 is 15.1 µM (active); with CP335, 5.36 µM (active); with DFO2036, 7.94 µM (active); in the experiment on DIV14, 4.26 µM (active); with DIV17, 4.78 µM (active); in the experiment on Dd2 it was 3.16 µM (active). For the same molecule, the Potency in the experiment on GB4 was 4.78 µM (active); with HB3, 7.94 µM (active); in the experiment on ICS, 2 µM (active); in the experiment with JCK it was 11.2 µM (active); in the experiment with N140, 10 µM (active); in the experiment on P93_24, 7.94 µM (active). The figures for the Potency in the experiment on P94_40, with PAD and in the experiment on PC15 were 10 µM (active), 12.6 µM (active) and 7.94 µM (active), respectively.

On to `CN1[C@@H]2CC[C@H]1CC(OC(=O)C(CO)c1ccccc1)C2` (stereo not given in full), for which the Potency result in the experiment on CP325, with CP329, in the experiment on CP335, in the experiment on DFO2036, in the experiment with DIV14 and in the experiment with DIV17 was “inactive” in each case. Moreover, the Potency result in the experiment on Dd2, in the experiment on ECU, with FAB9, in the experiment with GB4, in the experiment with HB3 and with ICS was “inactive” in each case. For the same molecule, the Potency entry with JCK, in the experiment with N140, with P93_24, with P94_40, with PAD and with PC15 was “inactive” throughout. The Potency result in the experiment with PC26 is “inactive”.

(Values after PubChem BioAssay (NCATS).)
